Results published in PubChem BioAssay AID2284419 (EPA ToxCast).
Inconclusive results are not listed. Activity calls are given as the source filed them. How the source made its calls: active means hit-call score of the fitted dose curve at least 0.9, where 1 is the maximum; inconclusive means response in the unintended direction; inactive means score below 0.9.

What follows are compounds tested on SRY-box transcription factor 2 (SOX2) Protein Expression, Deisenroth Lab, SOX2 (gene 6657) (assay: CCTE_Deisenroth_DEVTOX-GLR_Meso_SOX2: CCTE's DevTox GLR-Meso Assay Evaluation of SRY-box transcription factor 2 (SOX2) Protein Expression, Deisenroth Lab).
Protocol: CCTE_Deisenroth_DEVTOX-GLR_Meso assay is a cell-based, multiplex-readout assay that uses RUES2-GLR, a human pluripotent cell line, with measurements taken at 48 hours after chemical dosing in a 384-well microplateCCTE_Deisenroth_DEVTOX-GLR_Meso_SOX2 is 1 of 4 assay components calculated from the CCTE_Deisenroth_DEVTOX-GLR_Meso assay and it measures an the percentage of cells in an ectoderm state. Using a type of inducible fluorescent protein reporter, gain-of-signal activity can be used to understand changes in gene expression with fluorescent microscopy. The percentage of SOX2+ cells are determined by calculating the number of SOX2+ cells divided by the cell count. To generalize the intended target to other relatable targets, this assay component is annotated to the transcription factor intended target family, where the subfamily is SRY-related HMG-box.Data from the assay component CCTE_Deisenroth_DEVTOX-GLR_Meso_SOX2 was analyzed as 1 assay endpoint. The endpoint is the percent SOX2+ cell population minus the 0.2% DMSO control in the CCTE_Deisenroth_DEVTOX-GLR_Meso assay. Furthermore, this assay endpoint can be referred to as a secondary readout, because this assay has produced multiple assay endpoints where this one serves as a measure of ectoderm differentiation.
All assay protocols are aligned to the DevTox GLR-Endo assay workflow. Cells are seeded into 384-well microplates for 24 hours prior to initiating differentiation in defined media for a total duration of 48 hours. A total of two chemical exposures are administered in 24-hour intervals during the 48-hour differentiation period. At the assay termination point, cells are fixed and stained with a fluorescent dye demarcating the nucleus. High-content imaging is used to acquire brightfield and fluorescent channel images across 5 fields per well. Cell identification and mean biomarker fluorescence intensities are calculated with image analysis software to determine the total cell counts for viability assessment and the biomarker expression frequency for each lineage-dependent assay. A typical experimental design tests a 10-point concentration series (1 nM - 200 uM) for 28 compounds in single technical replicate. Assay plate controls include non-differentiated pluripotent cells (baseline control), lineage-specific differentiated cells (differentiation control), and DMSO solvent exposed differentiated cells (solvent control). Experiments typically comprise a minimum of four experimental replicates (n=4).

SMILES	outcome	AC50
CC1(C)S[C@@H]2[C@H](NC(=O)Cc3ccccc3)C(=O)N2[C@H]1C(=O)O	inactive	–
CC1=C(/C=C/C(C)=C/C=C/C(C)=C\C(=O)O)C(C)(C)CCC1	–	18.8 µM (active)
CCN(CC)CCNC(=O)c1c(C)[nH]c(/C=C2\C(=O)Nc3ccc(F)cc32)c1C	–	0.194 µM (active)
CN(Cc1cnc2nc(N)nc(N)c2n1)c1ccc(C(=O)N[C@@H](CCC(=O)O)C(=O)O)cc1	–	0.0688 µM (active)
CS(=O)(=O)OCCCCOS(C)(=O)=O	–	124 µM (active)
Nc1nc2ncc(CNc3ccc(C(=O)N[C@@H](CCC(=O)O)C(=O)O)cc3)nc2c(=O)[nH]1	inactive	–
Nc1cccc2c1C(=O)N(C1CCC(=O)NC1=O)C2=O (stereo not given)	inactive	–
CC(C)(c1ccc(O)cc1)c1ccc(O)cc1	–	56.6 µM (active)
CC1=C(/C=C/C(C)=C/C=C/C(C)=C/C(=O)O)C(C)(C)CCC1	–	7.53 µM (active)
O=c1[nH]cc(F)c(=O)[nH]1	–	19.9 µM (active)
CC/C(=C(/CC)c1ccc(O)cc1)c1ccc(O)cc1	–	3.63 µM (active)
CC(=O)Nc1ccc(O)cc1	inactive	–
O=C1CCC(N2C(=O)c3ccccc3C2=O)C(=O)N1 (stereo not given)	inactive	–
O=C1NC(=O)C(c2ccccc2)(c2ccccc2)N1	–	180 µM (active)
O=C1NS(=O)(=O)c2ccccc21	inactive	–
